Assay results reported in PubChem BioAssay (EPA / NIEHS).
Active and inactive are the calls of the source. How the source made its calls: active means hit-call score of the fitted dose curve at least 0.9, where 1 is the maximum; inactive means score below 0.9.

Columns and labels:
Details in all cases: mRNA level, 48 h; actives raise or lower the signal
[1] = read-out: Fatty acid synthase (Homo sapiens) (UniProt P49327); assay: LTEA_HepaRG_FASN: Life Technologies and Expression Analysis (LTEA) Assay for Fatty Acid Synthase (FASN) using HepaRG (AID 2283448);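 on AC50: differentiated human HepaRG liver cells in serum-free induction medium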
Outline: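 Differentiated HepaRG cells in serum-free induction medium exposed 48 h in duplicate to eight half-log concentrations, top 100 uM, 0.5% DMSO. FASN mRNA by qRT-PCR normalised to ACTB, GAPDH, POLR2A; bidirectional fit versus DMSO.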

[2] = read-out: Cyclin D2 (CCND2), CCND2 (gene 894); assay: LTEA_HepaRG_CCND2: Life Technologies and Expression Analysis (LTEA) Assay for Cyclin D2 (CCND2) using HepaRG (AID 2283449)
Outline: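 Read-out is CCND2 mRNA level measured by qRT-PCR in human HepaRG liver cells and normalised to three housekeeping genes. Chemicals were applied for 48 h at up to 100 uM, with gain or loss fitted relative to 0.5% DMSO.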

[3] = read-out: Cyclin Dependent Kinase Inhibitor 1A (CDKN1A), CDKN1A (gene 1026); assay: LTEA_HepaRG_CDKN1A: Life Technologies and Expression Analysis (LTEA) Assay for Cyclin Dependent Kinase Inhibitor 1A (CDKN1A) using HepaRG (AID 2283450)
Outline: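 Expression quantified by Fluidigm qRT-PCR with ACTB, GAPDH and POLR2A normalization, fitted bidirectionally against 0.5% DMSO. Cells: HepaRG, plated 48 h then treated 48 h in serum-free induction medium, top concentration 100 uM with half-log dilutions.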

[4] = read-out: Cyclin D1 (CCND1), CCND1 (gene 595); assay: LTEA_HepaRG_CCND1: Life Technologies and Expression Analysis (LTEA) Assay for Cyclin D1 (CCND1) using HepaRG (AID 2283451);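 on AC50: differentiated human HepaRG liver cells in serum-free induction medium; TaqMan qRT-PCR transcript level normalised to ACTB GAPDH and POLR2A housekeeping genes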
Outline: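 Expression of CCND1 was quantified by qRT-PCR on Fluidigm arrays using ACTB, GAPDH and POLR2A as reference genes. HepaRG cultures, plated 48 h beforehand, were dosed for 48 h at up to 100 uM (half-log, 8 points) in 0.5% DMSO.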

[5] = read-out: catalase (CAT), CAT (gene 847); assay: LTEA_HepaRG_CAT: Life Technologies and Expression Analysis (LTEA) Assay for catalase (CAT) using HepaRG (AID 2283452)
Outline: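 Expression of CAT was quantified by TaqMan qRT-PCR with ACTB/GAPDH/POLR2A normalization after 48 h chemical exposure of HepaRG. Eight-point half-log series, top 100 uM, in 0.5% DMSO; gain or loss fitted against vehicle.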

[6] = read-out: flavin-containing dimethylaniline monooxygenases 3 (FMO3), FMO3 (gene 2328); assay: LTEA_HepaRG_FMO3: Life Technologies and Expression Analysis (LTEA) Assay for flavin-containing dimethylaniline monooxygenases 3 (FMO3) using HepaRG (AID 2283453);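 on AC50: differentiated human HepaRG liver cells in serum-free induction medium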
Outline: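 Differentiated HepaRG cells in serum-free induction medium, exposed 48 h in duplicate to 8 half-log concentrations up to 100 uM in 0.5% DMSO. FMO3 mRNA by qRT-PCR, normalized to ACTB, GAPDH, POLR2A; bidirectional fit vs DMSO.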

[7] = read-out: Cytochrome P450 (CYP1A1), CYP1A1 (gene 1543); assay: LTEA_HepaRG_CYP1A1: Life Technologies and Expression Analysis (LTEA) Assay for Cytochrome P450 (CYP1A1) using HepaRG (AID 2283454)
Outline: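 CYP1A1 transcript levels measured by Fluidigm qRT-PCR against three housekeeping genes, 48 h after chemical dosing of human HepaRG cells (highest concentration 100 uM, half-log steps, 0.5% DMSO vehicle). Gain or loss of signal fitted relative to DMSO.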

[8] = read-out: CFLAR gene, CFLAR (gene 8837); assay: LTEA_HepaRG_CFLAR: Life Technologies and Expression Analysis (LTEA) Assay for CFLAR gene using HepaRG (AID 2283455)
Outline: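 HepaRG, 48 h exposure, 8-pt conc-response (100 uM top, half-log), 0.5% DMSO vehicle, duplicates. CFLAR expression by qRT-PCR; ACTB/GAPDH/POLR2A normalization; gain or loss fit vs DMSO baseline.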

[9] = read-out: Forkhead box O1 (FOXO1), FOXO1 (gene 2308); assay: LTEA_HepaRG_FOXO1: Life Technologies and Expression Analysis (LTEA) Assay for Forkhead box O1 (FOXO1) using HepaRG (AID 2283456)
Outline: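 Readout is FOXO1 transcript level by multiplexed qRT-PCR against three housekeeping genes, curve-fitted in both directions relative to 0.5% DMSO vehicle. Human HepaRG cultures received chemicals for 48 h, up to 100 uM in half-log steps.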

[10] = read-out: growth arrest and DNA damage 45 (GADD45A), GADD45A (gene 1647); assay: LTEA_HepaRG_GADD45A: Life Technologies and Expression Analysis (LTEA) Assay for growth arrest and DNA damage 45 (GADD45A) using HepaRG (AID 2283458)
Outline: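 Differentiated HepaRG cells exposed 48 h in serum-free induction medium to 8 concentrations, top 100 uM in half-log steps, 0.5% DMSO. GADD45A mRNA quantified by qRT-PCR, normalized to ACTB, GAPDH and POLR2A; bidirectional fit versus DMSO.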

[11] = read-out: Forkhead box O3 (FOXO3), FOXO3 (gene 2309); assay: LTEA_HepaRG_FOXO3: Life Technologies and Expression Analysis (LTEA) Assay for Forkhead box O3 (FOXO3) using HepaRG (AID 2283459)
Outline: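 HepaRG, 48 h post-dose; 8 conc., half-log from 100 uM, 0.5% DMSO, duplicates; serum-free induction medium. Readout: FOXO3 mRNA, TaqMan qRT-PCR, housekeeping-normalized. Bidirectional curve fit vs DMSO baseline.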

[12] = read-out: ABC Transporter (ABCB1), ABCB1 (gene 5243); assay: LTEA_HepaRG_ABCB1: Life Technologies and Expression Analysis (LTEA) Assay for ABC Transporter (ABCB1) using HepaRG (AID 2283460)
Outline: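 Expression of ABCB1 was quantified by qRT-PCR against three housekeeping genes after human HepaRG cultures received test chemicals for 48 hours. Concentrations spanned eight half-log steps topping at 100 uM in 0.5% DMSO; gain or loss of signal was fitted relative to vehicle.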

[13] = read-out: growth arrest and DNA damage 45 (GADD45B), GADD45B (gene 4616); assay: LTEA_HepaRG_GADD45B: Life Technologies and Expression Analysis (LTEA) Assay for growth arrest and DNA damage 45 (GADD45B) using HepaRG (AID 2283461)
Outline: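 Transcript level quantified by Fluidigm TaqMan qRT-PCR with three housekeeping genes for normalization, analyzed for up- or down-regulation against 0.5% DMSO. HepaRG cultures dosed 48 h at eight half-log concentrations up to 100 uM, duplicates.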

[14] = read-out: ABC Transporter (ABCB11), ABCB11 (gene 8647); assay: LTEA_HepaRG_ABCB11: Life Technologies and Expression Analysis (LTEA) Assay for ABC Transporter (ABCB11) using HepaRG (AID 2283463)
Outline: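 ABCB11 transcript levels are read by Fluidigm TaqMan qRT-PCR after 48 h chemical treatment of human HepaRG cells. Concentrations span 100 uM downward in half-log steps with 0.5% DMSO; gain or loss is fitted against DMSO controls.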

[15] = read-out: Broad substrate specificity ATP-binding cassette transporter ABCG2 (Homo sapiens) (UniProt Q9UNQ0); assay: LTEA_HepaRG_ABCG2: Life Technologies and Expression Analysis (LTEA) Assay for ABC Transporter (ABCG2) using HepaRG (AID 2283465)
Outline: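 Read-out is ABCG2 mRNA induction or loss quantified by qRT-PCR after 48 h chemical treatment of human HepaRG cells, normalized to three housekeeping genes. Concentrations reached 100 uM top in half-log steps; fitting was bidirectional against 0.5% DMSO.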

[16] = read-out: ATP-citrate lyase (ACLY), ACLY (gene 47); assay: LTEA_HepaRG_ACLY: Life Technologies and Expression Analysis (LTEA) Assay for ATP-citrate lyase (ACLY) using HepaRG (AID 2283466)
Outline: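 HepaRG, 48 h exposure, 8-pt half-log dilutions (top 100 uM), 0.5% DMSO. Readout: ACLY mRNA, TaqMan qRT-PCR, housekeeping-normalized (ACTB/GAPDH/POLR2A). Bidirectional curve fit vs DMSO.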

[17] = read-out: Peroxisomal acyl-coenzyme A oxidase 1 (ACOX1) gene, ACOX1 (gene 51); assay: LTEA_HepaRG_ACOX1: Life Technologies and Expression Analysis (LTEA) Assay for Peroxisomal acyl-coenzyme A oxidase 1 (ACOX1) gene using HepaRG (AID 2283467)
Outline: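 Measured by qRT-PCR against three housekeeping genes: ACOX1 transcript change in human HepaRG cells after 48 h dosing. Concentrations ran up to 100 uM in half-log steps. Curves were fitted bidirectionally relative to 0.5% DMSO.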

[18] = read-out: ABC Transporter (ABCC3), ABCC3 (gene 8714); assay: LTEA_HepaRG_ABCC3: Life Technologies and Expression Analysis (LTEA) Assay for ABC Transporter (ABCC3) using HepaRG (AID 2283462)
Outline: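 Transcript level by TaqMan qRT-PCR, normalised to three housekeeping genes, fitted in both directions relative to vehicle. Chemicals tested in duplicate at eight half-log concentrations up to 100 uM for 48 h on HepaRG cells (0.5% DMSO).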

[19] = read-out: ABC Transporter (ABCC2), ABCC2 (gene 1244); assay: LTEA_HepaRG_ABCC2: Life Technologies and Expression Analysis (LTEA) Assay for ABC Transporter (ABCC2) using HepaRG (AID 2283464)
Outline: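 Endpoint is ABCC2 transcript level from qRT-PCR, normalized to three housekeeping genes and fitted bidirectionally relative to DMSO. Human HepaRG cells received test chemical for 48 h at up to 100 uM (8 points, half-log steps, 0.5% DMSO), duplicate wells.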

Measured: AC50

Sequence of Broad substrate specificity ATP-binding cassette transporter ABCG2 (Homo sapiens) (Q9UNQ0 whole entry, looked up): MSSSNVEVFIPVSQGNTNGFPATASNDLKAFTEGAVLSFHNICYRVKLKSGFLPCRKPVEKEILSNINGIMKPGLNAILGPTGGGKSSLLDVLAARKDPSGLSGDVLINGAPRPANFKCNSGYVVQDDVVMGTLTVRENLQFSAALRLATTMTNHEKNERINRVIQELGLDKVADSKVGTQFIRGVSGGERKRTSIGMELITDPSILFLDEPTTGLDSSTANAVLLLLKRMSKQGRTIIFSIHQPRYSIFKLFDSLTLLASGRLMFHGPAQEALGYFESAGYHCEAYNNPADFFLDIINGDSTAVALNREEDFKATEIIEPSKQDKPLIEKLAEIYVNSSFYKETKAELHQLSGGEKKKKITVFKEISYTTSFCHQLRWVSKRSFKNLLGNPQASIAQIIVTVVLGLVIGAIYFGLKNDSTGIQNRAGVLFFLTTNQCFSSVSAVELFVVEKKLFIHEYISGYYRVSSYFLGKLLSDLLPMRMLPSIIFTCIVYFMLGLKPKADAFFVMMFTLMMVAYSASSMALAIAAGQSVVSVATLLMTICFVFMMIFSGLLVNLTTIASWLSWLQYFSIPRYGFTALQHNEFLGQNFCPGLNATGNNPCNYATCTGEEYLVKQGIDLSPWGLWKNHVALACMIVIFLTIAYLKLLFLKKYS
Sequence of Fatty acid synthase (Homo sapiens) (P49327 whole entry, looked up): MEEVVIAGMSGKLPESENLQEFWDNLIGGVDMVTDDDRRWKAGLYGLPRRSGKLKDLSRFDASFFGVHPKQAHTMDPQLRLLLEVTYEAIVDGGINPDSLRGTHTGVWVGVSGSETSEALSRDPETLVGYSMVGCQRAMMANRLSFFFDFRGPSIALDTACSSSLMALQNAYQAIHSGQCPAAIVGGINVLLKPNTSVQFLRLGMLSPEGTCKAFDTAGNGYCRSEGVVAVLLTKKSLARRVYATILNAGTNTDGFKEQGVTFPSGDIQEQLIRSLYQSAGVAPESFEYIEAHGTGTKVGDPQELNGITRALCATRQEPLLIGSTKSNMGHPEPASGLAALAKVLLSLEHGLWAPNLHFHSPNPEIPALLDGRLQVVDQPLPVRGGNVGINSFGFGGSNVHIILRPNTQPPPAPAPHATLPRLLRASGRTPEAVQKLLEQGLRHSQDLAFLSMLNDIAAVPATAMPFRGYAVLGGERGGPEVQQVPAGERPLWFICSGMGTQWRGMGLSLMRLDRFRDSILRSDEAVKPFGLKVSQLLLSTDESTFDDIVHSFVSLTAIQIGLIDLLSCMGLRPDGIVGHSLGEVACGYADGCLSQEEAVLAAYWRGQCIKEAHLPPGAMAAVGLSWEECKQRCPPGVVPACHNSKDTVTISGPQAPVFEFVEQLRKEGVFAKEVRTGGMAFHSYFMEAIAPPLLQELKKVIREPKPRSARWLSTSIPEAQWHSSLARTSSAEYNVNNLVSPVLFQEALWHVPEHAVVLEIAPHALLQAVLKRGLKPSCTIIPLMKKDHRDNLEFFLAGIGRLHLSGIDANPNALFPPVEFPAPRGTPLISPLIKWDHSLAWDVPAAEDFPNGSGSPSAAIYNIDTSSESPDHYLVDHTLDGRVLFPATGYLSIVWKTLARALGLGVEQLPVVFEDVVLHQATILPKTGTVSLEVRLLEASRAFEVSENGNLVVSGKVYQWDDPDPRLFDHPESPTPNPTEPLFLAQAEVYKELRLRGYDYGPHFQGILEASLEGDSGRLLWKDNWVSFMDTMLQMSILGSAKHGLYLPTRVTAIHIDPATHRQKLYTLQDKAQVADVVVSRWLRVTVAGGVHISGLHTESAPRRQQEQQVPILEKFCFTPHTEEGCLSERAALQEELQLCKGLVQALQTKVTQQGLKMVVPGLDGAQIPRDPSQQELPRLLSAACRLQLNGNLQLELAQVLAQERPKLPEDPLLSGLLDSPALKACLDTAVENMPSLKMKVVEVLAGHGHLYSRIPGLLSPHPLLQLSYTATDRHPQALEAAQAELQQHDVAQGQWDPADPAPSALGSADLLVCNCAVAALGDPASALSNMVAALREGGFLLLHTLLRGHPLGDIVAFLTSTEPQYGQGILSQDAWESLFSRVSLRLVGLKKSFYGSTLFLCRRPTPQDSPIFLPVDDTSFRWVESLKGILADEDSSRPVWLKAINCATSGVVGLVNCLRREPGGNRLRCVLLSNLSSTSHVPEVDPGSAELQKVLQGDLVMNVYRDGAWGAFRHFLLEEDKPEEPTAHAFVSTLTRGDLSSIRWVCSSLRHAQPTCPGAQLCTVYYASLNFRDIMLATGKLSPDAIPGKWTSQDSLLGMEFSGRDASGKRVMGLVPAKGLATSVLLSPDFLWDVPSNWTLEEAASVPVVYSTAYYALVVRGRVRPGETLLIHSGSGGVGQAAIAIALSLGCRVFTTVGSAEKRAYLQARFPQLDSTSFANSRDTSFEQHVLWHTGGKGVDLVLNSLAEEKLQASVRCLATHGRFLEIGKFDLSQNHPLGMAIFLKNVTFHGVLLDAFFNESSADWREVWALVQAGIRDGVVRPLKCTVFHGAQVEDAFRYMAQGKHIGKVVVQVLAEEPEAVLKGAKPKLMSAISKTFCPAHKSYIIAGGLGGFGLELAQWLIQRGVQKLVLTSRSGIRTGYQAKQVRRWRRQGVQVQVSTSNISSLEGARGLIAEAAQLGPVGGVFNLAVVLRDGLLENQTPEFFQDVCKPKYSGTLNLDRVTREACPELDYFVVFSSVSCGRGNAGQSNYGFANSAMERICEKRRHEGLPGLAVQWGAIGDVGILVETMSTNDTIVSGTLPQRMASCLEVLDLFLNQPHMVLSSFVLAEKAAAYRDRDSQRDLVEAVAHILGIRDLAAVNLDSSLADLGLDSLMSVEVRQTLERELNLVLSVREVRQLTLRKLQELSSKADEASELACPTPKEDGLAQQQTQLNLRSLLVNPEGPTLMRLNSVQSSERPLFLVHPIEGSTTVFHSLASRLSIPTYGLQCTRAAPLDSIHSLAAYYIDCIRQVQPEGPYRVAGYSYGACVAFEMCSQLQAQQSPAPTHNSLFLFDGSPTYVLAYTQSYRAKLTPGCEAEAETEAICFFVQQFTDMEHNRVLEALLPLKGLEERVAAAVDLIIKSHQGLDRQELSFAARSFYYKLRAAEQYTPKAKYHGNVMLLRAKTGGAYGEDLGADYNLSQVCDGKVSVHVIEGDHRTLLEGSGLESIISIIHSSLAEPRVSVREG

CC(C)(C)c1cc(C(C)(C)C)c(O)c(C(C)(C)C)c1
active: [1] 50 µM | [15] 20.9 µM
not listed: [18] | [19]
inactive: all other assays above

NC(=O)N(O)[C@@H]1C=C[C@H](Oc2cccc(Oc3ccc(F)cc3)c2)C1
active: [1] 85 µM | [3] 33 µM | [4] 84.1 µM | [5] 50 µM | [6] 42.7 µM | [7] 27.3 µM | [8] 67.3 µM | [9] 82.1 µM | [10] 64 µM | [18] 21.1 µM | [14] 68 µM | [15] 34.9 µM | [16] 22.7 µM | [17] 65.1 µM
inactive: [2] | [11] | [12] | [13]

CCCOc1sc(C(=O)N2CCC(c3cc(CN)ccc3F)CC2)c(C)c1Br
not listed: [17] | [19]
inactive: all other assays above

COCC(C)OCC(C)O (stereo not given)
active: [7] 50 µM
not listed: [17] | [19]
inactive: all other assays above

O=C(O)Cc1cc(I)c(Oc2cc(I)c(O)c(I)c2)c(I)c1
inactive: [7] | [12]
active: [1] 60.2 µM | [3] 33.5 µM | [4] 33.5 µM | [5] 45.4 µM | [6] 58.1 µM | [8] 33.5 µM | [9] 50.7 µM | [10] 50.2 µM | [11] 24.8 µM | [13] 55.4 µM | [18] 52.4 µM | [14] 19.9 µM | [19] 57.7 µM | [15] 51.7 µM | [16] 56.3 µM | [17] 56.8 µM

CC[C@H](c1ccc(O)cc1)[C@@H](CC)c1ccc(O)cc1
inactive: [7] | [11] | [18] | [14] | [15]
active: [1] 76.2 µM | [2] 62.4 µM | [3] 89.8 µM | [4] 77 µM | [5] 78.4 µM | [6] 79.9 µM | [8] 75.7 µM | [9] 78.5 µM | [10] 77 µM | [12] 77.5 µM | [13] 66.9 µM | [16] 83.9 µM | [17] 77.8 µM
